# According to PMC11062922 (Nature Chemical Biology, 2023):
# Read-outs that look alike come from different tables or passages of the source.
# Columns and labels:
# [1] = system: CDKL5; settings: read-out: apparent Kd, n = 1
# [2] = system: CLK4; settings: read-out: apparent Kd, n = 1
# [3] = compound concentrations:100 nM and 1000 nM (sheet 'Lestaurtinib' of Supplementary Table 1),run:Lestaurtinib_02606_R1,Plate:MR019
# [4] = compound concentrations:100 nM and 1000 nM (sheet 'Lestaurtinib' of Supplementary Table 1),run:Lestaurtinib_02624_R2,Plate:MR020
# [5] = compound concentrations:100 nM and 1000 nM (sheet 'Lestaurtinib' of Supplementary Table 1),run:Lestaurtinib_02766_R3,Plate:MR027
# [6] = compound concentrations:100 nM and 1000 nM (sheet 'Lestaurtinib' of Supplementary Table 1),run:Lestaurtinib_02795_R2,Plate:MR022
# [7] = compound concentrations:100 nM and 1000 nM (sheet 'Lestaurtinib' of Supplementary Table 1),run:Lestaurtinib_02802_R2,Plate:MR029
# [8] = compound concentrations:100 nM and 1000 nM (sheet 'Lestaurtinib' of Supplementary Table 1),run:Lestaurtinib_02896_R1,Plate:MR030
# [9] = compound concentrations:100 nM and 1000 nM (sheet 'Lestaurtinib' of Supplementary Table 1),run:Lestaurtinib_02896_R2,Plate:MR030
# [10] = compound concentrations:100 nM and 1000 nM (sheet 'Lestaurtinib' of Supplementary Table 1),run:Lestaurtinib_03172_R3,Plate:MR031
substance,measurement,setting,value
Lestaurtinib,potency estimated from few doses,"[1]; compound concentrations:100 nM and 1000 nM (sheet 'Lestaurtinib' of Supplementary Table 1),run:Lestaurtinib_02601_R2,Plate:MR018",0.921 µM
same,potency estimated from few doses,"[1]; compound concentrations:100 nM and 1000 nM (sheet 'Lestaurtinib' of Supplementary Table 1),run:Lestaurtinib_02601_R3,Plate:MR018",0.143 µM
same,potency estimated from few doses,[1]; [3],0.0581 µM
same,potency estimated from few doses,"[1]; compound concentrations:100 nM and 1000 nM (sheet 'Lestaurtinib' of Supplementary Table 1),run:Lestaurtinib_02606_R2,Plate:MR019",0.0983 µM
same,potency estimated from few doses,"[1]; compound concentrations:100 nM and 1000 nM (sheet 'Lestaurtinib' of Supplementary Table 1),run:Lestaurtinib_02624_R1,Plate:MR020",0.075 µM
same,potency estimated from few doses,[1]; [4],0.137 µM
same,potency estimated from few doses,"[1]; compound concentrations:100 nM and 1000 nM (sheet 'Lestaurtinib' of Supplementary Table 1),run:Lestaurtinib_02741_R2,Plate:MR023",0.695 µM
same,potency estimated from few doses,"[1]; compound concentrations:100 nM and 1000 nM (sheet 'Lestaurtinib' of Supplementary Table 1),run:Lestaurtinib_02748_R3,Plate:MR024",0.149 µM
same,potency estimated from few doses,"[1]; compound concentrations:100 nM and 1000 nM (sheet 'Lestaurtinib' of Supplementary Table 1),run:Lestaurtinib_02752_R1,Plate:MR025",0.225 µM
same,potency estimated from few doses,"[1]; compound concentrations:100 nM and 1000 nM (sheet 'Lestaurtinib' of Supplementary Table 1),run:Lestaurtinib_02752_R3,Plate:MR025",0.226 µM
same,potency estimated from few doses,"[1]; compound concentrations:100 nM and 1000 nM (sheet 'Lestaurtinib' of Supplementary Table 1),run:Lestaurtinib_02765_R2,Plate:MR026",0.212 µM
same,potency estimated from few doses,[1]; [5],0.0286 µM
same,potency estimated from few doses,[1]; [6],1.69 µM
same,potency estimated from few doses,"[1]; compound concentrations:100 nM and 1000 nM (sheet 'Lestaurtinib' of Supplementary Table 1),run:Lestaurtinib_02795_R3,Plate:MR022",0.0559 µM
same,potency estimated from few doses,[1]; [7],0.13 µM
same,potency estimated from few doses,[1]; [8],0.336 µM
same,potency estimated from few doses,[1]; [9],0.0998 µM
same,potency estimated from few doses,"[1]; compound concentrations:100 nM and 1000 nM (sheet 'Lestaurtinib' of Supplementary Table 1),run:Lestaurtinib_02896_R3,Plate:MR030",1.3 µM
same,potency estimated from few doses,"[1]; compound concentrations:100 nM and 1000 nM (sheet 'Lestaurtinib' of Supplementary Table 1),run:Lestaurtinib_03172_R1,Plate:MR031",0.298 µM
same,potency estimated from few doses,[1]; [10],0.0997 µM
same,potency estimated from few doses,"[1]; compound concentrations:100 nM and 1000 nM (sheet 'Lestaurtinib' of Supplementary Table 1),run:Lestaurtinib_03260_R2,Plate:MR033",0.46 µM
same,potency estimated from few doses,"[1]; compound concentrations:100 nM and 1000 nM (sheet 'Lestaurtinib' of Supplementary Table 1),run:Lestaurtinib_03260_R3,Plate:MR033",0.73 µM
same,potency estimated from few doses,"[2]; compound concentrations:100 nM and 1000 nM (sheet 'Lestaurtinib' of Supplementary Table 1),run:Lestaurtinib_02339_R1,Plate:MR001",0.0432 µM
same,potency estimated from few doses,"[2]; compound concentrations:100 nM and 1000 nM (sheet 'Lestaurtinib' of Supplementary Table 1),run:Lestaurtinib_02339_R2,Plate:MR001",0.0518 µM
same,potency estimated from few doses,"[2]; compound concentrations:100 nM and 1000 nM (sheet 'Lestaurtinib' of Supplementary Table 1),run:Lestaurtinib_02339_R3,Plate:MR001",0.0296 µM
same,potency estimated from few doses,"[2]; compound concentrations:100 nM and 1000 nM (sheet 'Lestaurtinib' of Supplementary Table 1),run:Lestaurtinib_02364_R2,Plate:MR002",0.0354 µM
same,potency estimated from few doses,"[2]; compound concentrations:100 nM and 1000 nM (sheet 'Lestaurtinib' of Supplementary Table 1),run:Lestaurtinib_02367_R2,Plate:MR003",0.0788 µM
same,potency estimated from few doses,"[2]; compound concentrations:100 nM and 1000 nM (sheet 'Lestaurtinib' of Supplementary Table 1),run:Lestaurtinib_02367_R3,Plate:MR003",0.0561 µM
same,potency estimated from few doses,"[2]; compound concentrations:100 nM and 1000 nM (sheet 'Lestaurtinib' of Supplementary Table 1),run:Lestaurtinib_02381_R1,Plate:MR004",0.0624 µM
same,potency estimated from few doses,"[2]; compound concentrations:100 nM and 1000 nM (sheet 'Lestaurtinib' of Supplementary Table 1),run:Lestaurtinib_02381_R2,Plate:MR004",0.0347 µM
same,potency estimated from few doses,"[2]; compound concentrations:100 nM and 1000 nM (sheet 'Lestaurtinib' of Supplementary Table 1),run:Lestaurtinib_02381_R3,Plate:MR004",0.0511 µM
same,potency estimated from few doses,"[2]; compound concentrations:100 nM and 1000 nM (sheet 'Lestaurtinib' of Supplementary Table 1),run:Lestaurtinib_02407_R2,Plate:MR005",0.017 µM
same,potency estimated from few doses,"[2]; compound concentrations:100 nM and 1000 nM (sheet 'Lestaurtinib' of Supplementary Table 1),run:Lestaurtinib_02407_R3,Plate:MR005",0.0229 µM
same,potency estimated from few doses,"[2]; compound concentrations:100 nM and 1000 nM (sheet 'Lestaurtinib' of Supplementary Table 1),run:Lestaurtinib_02422_R1,Plate:MR006",0.0279 µM
same,potency estimated from few doses,"[2]; compound concentrations:100 nM and 1000 nM (sheet 'Lestaurtinib' of Supplementary Table 1),run:Lestaurtinib_02422_R3,Plate:MR006",0.048 µM
same,potency estimated from few doses,"[2]; compound concentrations:100 nM and 1000 nM (sheet 'Lestaurtinib' of Supplementary Table 1),run:Lestaurtinib_02437_R1,Plate:MR007",0.025 µM
same,potency estimated from few doses,"[2]; compound concentrations:100 nM and 1000 nM (sheet 'Lestaurtinib' of Supplementary Table 1),run:Lestaurtinib_02437_R2,Plate:MR007",0.0717 µM
same,potency estimated from few doses,"[2]; compound concentrations:100 nM and 1000 nM (sheet 'Lestaurtinib' of Supplementary Table 1),run:Lestaurtinib_02438_R1,Plate:MR008",0.0193 µM
same,potency estimated from few doses,"[2]; compound concentrations:100 nM and 1000 nM (sheet 'Lestaurtinib' of Supplementary Table 1),run:Lestaurtinib_02438_R3,Plate:MR008",0.141 µM
same,potency estimated from few doses,"[2]; compound concentrations:100 nM and 1000 nM (sheet 'Lestaurtinib' of Supplementary Table 1),run:Lestaurtinib_02443_R1,Plate:MR009",0.0809 µM
same,potency estimated from few doses,"[2]; compound concentrations:100 nM and 1000 nM (sheet 'Lestaurtinib' of Supplementary Table 1),run:Lestaurtinib_02443_R2,Plate:MR009",0.0758 µM
same,potency estimated from few doses,"[2]; compound concentrations:100 nM and 1000 nM (sheet 'Lestaurtinib' of Supplementary Table 1),run:Lestaurtinib_02473_R1,Plate:MR010",0.058 µM
same,potency estimated from few doses,"[2]; compound concentrations:100 nM and 1000 nM (sheet 'Lestaurtinib' of Supplementary Table 1),run:Lestaurtinib_02473_R2,Plate:MR010",0.0352 µM
same,potency estimated from few doses,"[2]; compound concentrations:100 nM and 1000 nM (sheet 'Lestaurtinib' of Supplementary Table 1),run:Lestaurtinib_02482_R2,Plate:MR011",0.0864 µM
same,potency estimated from few doses,"[2]; compound concentrations:100 nM and 1000 nM (sheet 'Lestaurtinib' of Supplementary Table 1),run:Lestaurtinib_02487_R2,Plate:MR012",0.0736 µM
same,potency estimated from few doses,"[2]; compound concentrations:100 nM and 1000 nM (sheet 'Lestaurtinib' of Supplementary Table 1),run:Lestaurtinib_02496_R2,Plate:MR013",0.0981 µM
same,potency estimated from few doses,"[2]; compound concentrations:100 nM and 1000 nM (sheet 'Lestaurtinib' of Supplementary Table 1),run:Lestaurtinib_02496_R3,Plate:MR013",0.0544 µM
same,potency estimated from few doses,"[2]; compound concentrations:100 nM and 1000 nM (sheet 'Lestaurtinib' of Supplementary Table 1),run:Lestaurtinib_02566_R1,Plate:MR014",0.0479 µM
same,potency estimated from few doses,"[2]; compound concentrations:100 nM and 1000 nM (sheet 'Lestaurtinib' of Supplementary Table 1),run:Lestaurtinib_02572_R1,Plate:MR015",0.0746 µM
same,potency estimated from few doses,"[2]; compound concentrations:100 nM and 1000 nM (sheet 'Lestaurtinib' of Supplementary Table 1),run:Lestaurtinib_02572_R2,Plate:MR015",0.0416 µM
same,potency estimated from few doses,"[2]; compound concentrations:100 nM and 1000 nM (sheet 'Lestaurtinib' of Supplementary Table 1),run:Lestaurtinib_02572_R3,Plate:MR015",0.0538 µM
same,potency estimated from few doses,"[2]; compound concentrations:100 nM and 1000 nM (sheet 'Lestaurtinib' of Supplementary Table 1),run:Lestaurtinib_02577_R1,Plate:MR016",0.877 µM
same,potency estimated from few doses,"[2]; compound concentrations:100 nM and 1000 nM (sheet 'Lestaurtinib' of Supplementary Table 1),run:Lestaurtinib_02577_R2,Plate:MR016",0.83 µM
same,potency estimated from few doses,"[2]; compound concentrations:100 nM and 1000 nM (sheet 'Lestaurtinib' of Supplementary Table 1),run:Lestaurtinib_02584_R1,Plate:MR017",0.0658 µM
same,potency estimated from few doses,"[2]; compound concentrations:100 nM and 1000 nM (sheet 'Lestaurtinib' of Supplementary Table 1),run:Lestaurtinib_02584_R2,Plate:MR017",0.0679 µM
same,potency estimated from few doses,"[2]; compound concentrations:100 nM and 1000 nM (sheet 'Lestaurtinib' of Supplementary Table 1),run:Lestaurtinib_02584_R3,Plate:MR017",0.0444 µM
same,potency estimated from few doses,[2]; [3],0.0782 µM
same,potency estimated from few doses,"[2]; compound concentrations:100 nM and 1000 nM (sheet 'Lestaurtinib' of Supplementary Table 1),run:Lestaurtinib_02606_R3,Plate:MR019",0.0454 µM
same,potency estimated from few doses,[2]; [4],0.0791 µM
same,potency estimated from few doses,"[2]; compound concentrations:100 nM and 1000 nM (sheet 'Lestaurtinib' of Supplementary Table 1),run:Lestaurtinib_02624_R3,Plate:MR020",0.0554 µM
same,potency estimated from few doses,"[2]; compound concentrations:100 nM and 1000 nM (sheet 'Lestaurtinib' of Supplementary Table 1),run:Lestaurtinib_02724_R2,Plate:MR021",0.0627 µM
same,potency estimated from few doses,"[2]; compound concentrations:100 nM and 1000 nM (sheet 'Lestaurtinib' of Supplementary Table 1),run:Lestaurtinib_02724_R3,Plate:MR021",0.0761 µM
same,potency estimated from few doses,"[2]; compound concentrations:100 nM and 1000 nM (sheet 'Lestaurtinib' of Supplementary Table 1),run:Lestaurtinib_02741_R3,Plate:MR023",0.062 µM
same,potency estimated from few doses,"[2]; compound concentrations:100 nM and 1000 nM (sheet 'Lestaurtinib' of Supplementary Table 1),run:Lestaurtinib_02748_R2,Plate:MR024",0.132 µM
same,potency estimated from few doses,[2]; [5],0.0694 µM
same,potency estimated from few doses,"[2]; compound concentrations:100 nM and 1000 nM (sheet 'Lestaurtinib' of Supplementary Table 1),run:Lestaurtinib_02768_R2,Plate:MR028",1.15 µM
same,potency estimated from few doses,"[2]; compound concentrations:100 nM and 1000 nM (sheet 'Lestaurtinib' of Supplementary Table 1),run:Lestaurtinib_02768_R3,Plate:MR028",0.0507 µM
same,potency estimated from few doses,"[2]; compound concentrations:100 nM and 1000 nM (sheet 'Lestaurtinib' of Supplementary Table 1),run:Lestaurtinib_02795_R1,Plate:MR022",0.0633 µM
same,potency estimated from few doses,[2]; [6],0.0424 µM
same,potency estimated from few doses,[2]; [7],0.0629 µM
same,potency estimated from few doses,"[2]; compound concentrations:100 nM and 1000 nM (sheet 'Lestaurtinib' of Supplementary Table 1),run:Lestaurtinib_02802_R3,Plate:MR029",0.0429 µM
same,potency estimated from few doses,[2]; [8],0.0452 µM
same,potency estimated from few doses,[2]; [9],0.0449 µM
same,potency estimated from few doses,[2]; [10],0.0825 µM
same,potency estimated from few doses,"[2]; compound concentrations:100 nM and 1000 nM (sheet 'Lestaurtinib' of Supplementary Table 1),run:Lestaurtinib_03252_R2,Plate:MR032",0.0387 µM
